Screen size: about 370,000 compounds; about 5,400 (1.5%) were called active.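 The calls were made as follows: active = activation above the mean of all tested compounds plus 3 SD (cut at about 5.5% in these data); inactive = the rest.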 This excerpt belongs to a sample that is enriched for actives.

The assay relates to DAF-12 nuclear receptor (Haemonchus contortus). The assay is described as follows: H. contortus DAF-12 nuclear receptor activators, primary screen, cell-based, luminescence, HEK293, lit1-tk-luc reporter (AID 652067).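 Also: 100% = response to 3 µM Δ7-dafachronic acid high control.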 The note with it: HEK293 hcDAF-12 lit1-tk-luc reporter, at 6.8 µM, hits give high values.
In the case of `CNP1(NC)=Nc2nn(-c3ccccc3)c(N)c2C(c2ccccc2)=N1`, the activation is -1.95% (inactive). In the case of `Cc1cc(C)c2c(c1)NP(=S)(c1ccccc1)N2` (stereo not given), the activation was 4.47% (inactive). `CS(=O)(=O)N1CCC2CCNC2C1` (stereo not given): the activation was -0.6% (inactive). To `CN(C)CC1CCCCC1OC(=O)c1ccc(Cl)c(Cl)c1` (stereo not given) belongs 0.25% (inactive); to `O=C(CCN1CCCCC1)NCC(=O)Nc1ccc(Br)cc1C(=O)c1ccccc1`, -0.6% (inactive). To `COc1ccc2c(c1)NP(=S)(c1ccccc1)N2` (stereo not given) belongs 13.1% (active); to `CO[C@H]([C@H](C)/C=C/N(C)C=O)[C@@H](C)C(=O)CC[C@H](C)[C@H](O)[C@H](C)[C@H]1OC(=O)/C=C/C(C)=C/[C@H](O)[C@H](OC)C[C@@H]2C=CC[C@@H](C[C@H](OC)[C@@]3(CO3)[C@@H](OC)C[C@@H](OC)[C@@H]1C)O2`, 0.14% (inactive). As to `CCOc1ccc(C2SCC(=O)Nc3c2c(C)nn3C2CCOC(C)(C)C2)cc1` (stereo not given), the activation was -2.48% (inactive). To `CCCCCn1c(=O)c(C(=O)Nc2c(C)n(C)n(-c3ccccc3)c2=O)c(O)c2ccccc21` belongs -0.09% (inactive). For the compound `Cc1ccccc1CCC[C@@H](CC1CCCCC1)CN(C)C(=O)Oc1ccccc1`, the activation was 4.88% (inactive). With `CN1CCN(/N=C/c2c[nH]c3ccccc23)CC1`, the activation is 1.53% (inactive).

For `CCCCCn1c(=O)c(C(=O)NCc2ccccc2)c(O)c2ccccc21`, the activation is -0.29% (inactive).

Take `COc1ccc(C(=O)CC2C(=O)N(C)C(=O)N(C)C2=O)cc1`: the activation was 0.97% (inactive). To `CN(c1ccccc1)c1ccc([N+](=O)[O-])c2nonc12` belongs -1.36% (inactive); to `CCC/C(=N\O)c1c[nH]c2ccccc12`, 6.34% (active); to `COP(=O)(Sc1ccccc1)C(Cc1ccccc1)NC(=O)OCc1ccccc1` (stereo not given), -1.13% (inactive).

For the compound `CCCCn1c(=O)c(C(=O)Nc2ccccc2Cl)c(O)c2ccccc21`, the activation is 5.68% (active).

As to `COc1ccc(C(=O)C2CN(C)CC2C(=O)c2ccc(OC)cc2)cc1` (stereo not given), the activation is 8.46% (active). Take `COc1ccc(-c2nc(CS(=O)CC(=O)N3CCC4(CC3)OCCO4)c(C)o2)cc1` (stereo not given): the activation was -0.05% (inactive). To `Cc1ccc(C2CN(C)CC2C(=O)c2ccc(F)cc2)cc1` (stereo not given) belongs 0.06% (inactive).
